Experimental data reported in PubChem BioAssay (NCATS).
“And” between values parts separate entries of the source, which are not always exact repeats. Identical values can stand only once. Records with an inconclusive call do not appear. A number with no mark means an inactive call. The source made the active and inactive calls. Calls come from the whole dose curve; as a rule, active = well fitted curve in the direction sought with a large enough effect; inconclusive = small, poorly fitted or top-dose-only effect, or another doubt; inactive = no such curve, though single readings can be large; an effect the other way counts as inactive or inconclusive.

Tests used:
[1] = Viability qHTS for spleen associated tyrosine kinase inhibitor (SYKi) naive MV4-11 cells (AID 1963823); note: nearly all actives have a fitted effect of over 40% in size
In short: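 Luminescence from CellTiter-Glo, developed 10 min at room temperature, gave viability of MV4-11 cells never exposed to SYK inhibitor. Cells (500/well) had been incubated with compounds for 72 hr under standard culture conditions.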

[2] = Viability qHTS for spleen associated tyrosine kinase inhibitor (SYKi) drug resistant MV4-11 cells (AID 1963824); note: nearly all actives have a fitted effect of over 35% in size
In short: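 SYK-inhibitor-resistant MV4-11 AML cells were seeded at 500 per well onto compound and cultured 72 hours (37 °C, 5% CO2). CellTiter-Glo was then added, and after 10 min at room temperature, luminescence gave viability.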

[3] = Quantitative highthroughput screen to assess conditional lethalithy of NOMO1 cells grown in RPMI1640 with dialyzed fetal bovine serum (RPMI+ds) (AID 1963877); note: nearly all actives have a fitted effect of over 30% in size;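 for Viability: series mostly up to about 46 µM; 100% = DMSO control wells and 0% = empty wells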
In short: (§1)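 Each medium arm—HPLM with 10% dialyzed FBS, or RPMI1640 with 5 mM glucose and 10% untreated or dialyzed FBS—was screened against an 11-point, 3-fold compound titration for 48 h at 37 °C, with CellTiter-Glo luminescence as endpoint.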

[4] = Quantitative highthroughput screen to assess conditional lethalithy of SEM cells grown in Human Plasma-Like Medium with dialyzed fetal bovine serum (HPLM+ds) (AID 1963882); note: nearly all actives have a fitted effect of over 35% in size; for Viability: series mostly up to about 46 µM
In short: as §1

[5] = Cellular viability qHTS for adrenocortical cancer (ACC) cell line SW-13 (AID 1963989); conditions: SW-13 ACC cells viability, CellTiter-Glo, 48 h; activity (max response): hits give low values; note: nearly all actives have a fitted effect of over 65% in size;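 for activity (max response): cells grown in serum-free medium with ITS supplement; % is set by controls: 0 for no effect and ±100 for the full control effect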
In short: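 SW-13 cells in ITS-supplemented serum-free DMEM were plated overnight, then exposed for 48 h at 37C to compound titrations (up to 46 uM final). Viability was read by CellTiter-Glo luminescence; four-parameter logistic fits gave IC50 and efficacy.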

[6] = Cellular viability qHTS for adrenocortical cancer (ACC) cell line NCI-H295R (AID 1963990); note: nearly all actives have a fitted effect of over 60% in size
In short: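 Luminescent ATP read-out (CellTiter-Glo, 20 min RT) after 48 h drug exposure of NCI-H295R cells; a titration up to 46 uM final. Data normalized to doxorubicin (100% inhibition) and DMSO (0%); 4-parameter fit gives IC50, max response.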

[7] = Quantitative highthroughput screen to assess conditional lethalithy of NOMO1 cells grown in Human Plasma-Like Medium with dialyzed fetal bovine serum (HPLM+ds) (AID 1963878); note: nearly all actives have a fitted effect of over 35% in size;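 for Viability: 100% = DMSO wells and 0% = empty wells on each plate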
In short: as §1

[8] = Quantitative highthroughput screen to assess conditional lethalithy of P12 Ichikawa cells grown in Human Plasma-Like Medium with dialyzed fetal bovine serum (HPLM+ds) (AID 1963879); conditions: Potency: viability; note: nearly all actives have a fitted effect of over 35% in size; for Viability: series mostly up to about 46 µM
In short: as §1

[9] = Quantitative highthroughput screen to assess conditional lethalithy of SEM cells grown in RPMI1640 with unreated serum (RPMI+s) (AID 1963883); note: nearly all actives have a fitted effect of over 35% in size;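 for Viability: 100% = DMSO wells and 0% = empty wells without cells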
In short: as §1

[10] = Quantitative highthroughput screen to assess conditional lethalithy of SEM cells grown in RPMI1640 with dialyzed fetal bovine serum (RPMI+ds) (AID 1963884); note: nearly all actives have a fitted effect of over 35% in size;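 for Viability: series mostly up to about 46 µM; 100% = DMSO control wells and 0% = empty wells without cells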
In short: as §1

[11] = Quantitative highthroughput screen to assess conditional lethalithy of P12 Ichikawa cells grown in RPMI1640 with dialyzed fetal bovine serum (RPMI+ds) (AID 1963880); conditions: Potency: P12-Ichikawa viability; note: nearly all actives have a fitted effect of over 35% in size;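 for Viability: 100% = DMSO wells and 0% = empty wells on each plate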
In short: as §1

[12] = Quantitative highthroughput screen to assess conditional lethalithy of P12 Ichikawa cells grown in RPMI1640 with untreated serum (RPMI+s) (AID 1963881); conditions: Potency: viability; note: nearly all actives have a fitted effect of over 35% in size;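 for Viability: series mostly up to about 46 µM; 100% = DMSO wells and 0% = empty wells without cells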
In short: as §1
Potency is the fitted concentration of half-maximal effect.

Structure (SMILES) | Potency [1] | Potency [2] | Potency [3] | Potency [4] | Potency [5] | Potency [6] | Potency [7] | Potency [8] | Potency [9] | Potency [10] | Potency [11] | Potency [12] | activity (max response) [5] [%]
C1CCC(C(CC2CCCCN2)C2CCCCC2)CC1 (stereo unspecified) | 2.95 µM (active) | 2.95 µM (active) | 23.5 µM (active) | 14.8 µM (active) | 7.08 µM (active) | 7.08 µM (active) | – | – | – | – | – | – | –
OCCNC1CCCc2c1[nH]c1ccc(-c3ccccc3)cc21 (stereo unspecified) | 8.33 µM (active) | 8.33 µM (active) | – | – | 15.8 µM (active) | 7.08 µM (active) | 23.5 µM (active) | 20.9 µM (active) | 16.6 µM (active) | – | – | – | –
CNC(=O)c1c(F)cccc1Nc1nc(Nc2cc3c(cc2OC)CCN3C(=O)CN(C)C)nc2[nH]ccc12 | 2.59 µM (active) and 4.68 µM (active) | 2.91 µM (active) and 4.68 µM (active) | – | 0.59 µM (active) | – | – | 16.6 µM (active) | – | 0.469 µM (active) | 0.296 µM (active) | – | – | –
C#Cc1cccc(Nc2ncnc3cc(OCCOC)c(OCCO)cc23)c1 | 1.48 µM (active) | 2.63 µM (active) | – | – | 6.31 µM (active) | – | 9.35 µM (active) | – | 20.9 µM (active) | – | – | – | –
C[C@@H]1COC(Nc2ccc3ncnc(Nc4ccc(OCc5nccs5)c(Cl)c4)c3c2)=N1 | 4.11 µM (active) | 2.91 µM (active) | inactive | – | 15.8 µM (active) | 28.2 µM (active) | – | – | – | – | 18.7 µM (active) | – | –
CC[C@@]1(O)C[C@H](O[C@H]2C[C@H](N(C)C)[C@H](O[C@H]3C[C@H](O)[C@H](O[C@H]4CCC(=O)[C@H](C)O4)[C@H](C)O3)[C@H](C)O2)c2c(cc3c(c2O)C(=O)c2c(O)cccc2C3=O)[C@@H]1C(=O)OC | 1.66 µM (active) | 1.32 µM (active) | – | – | 10 µM (active) | 22.4 µM (active) | 1.18 µM (active) | inactive | – | 0.0662 µM (active) | 16.6 µM (active) | – | –
Cc1ccccc1C(=O)c1ccc(Nc2ccc(Br)cc2N)cc1Cl | 11.8 µM (active) and 13 µM (active) | 16.6 µM (active) and 18.4 µM (active) | 20.9 µM (active) | – | – | 31.6 µM (active) | – | – | – | – | – | – | –
CC1CCC(C(=O)N(c2cc(C#CC(C)(C)C)sc2C(=O)O)C2CCC(O)CC2)CC1 (stereo unspecified) | 16.4 µM (active) | 11.8 µM (active) and 14.6 µM (active) | – | – | – | – | 5.26 µM (active) | – | – | – | – | – | –
CNC(=O)c1c(-c2ccc(F)cc2)oc2cc(N(CCO)S(C)(=O)=O)c(C3CC3)cc12 | inactive | inactive | – | 1.32 µM (active) | – | inactive | 8.33 µM (active) | – | – | 0.264 µM (active) | 5.9 µM (active) | 6.62 µM (active) | -0.986
CNC(=O)c1cc(Oc2ccc(NC(=O)Nc3ccc(Cl)c(C(F)(F)F)c3)cc2)ccn1 | 0.0211 µM (active) | 23.5 nM (active) and 59.6 nM (active) and 13 nM (active) | 18.7 µM (active) | – | 8.91 µM (active) and 11.6 µM (active) | – | – | – | – | – | – | – | –
COc1cc2c(Nc3ccc(NC(=O)c4ccccc4)cc3)ncnc2cc1OCCCN1CCOCC1 | 1.16 µM (active) and 1.86 µM (active) | 2.06 µM (active) and 2.09 µM (active) | – | – | – | 15.8 µM (active) | inactive | 3.72 µM (active) | 3.72 µM (active) | 2.96 µM (active) | 3.32 µM (active) | 4.69 µM (active) | -24.4
NC1(c2ccc(-c3nc4ccn5c(=O)[nH]nc5c4cc3-c3ccccc3)cc2)CCC1 | 3.72 µM (active) | 11.9 µM (active) and 8.2 µM (active) and 5.9 µM (active) | – | 1.66 µM (active) | – | 10.3 µM (active) and 7.94 µM (active) | 20.9 µM (active) | – | 2.09 µM (active) | 1.48 µM (active) | – | – | –
COc1cc2c(cc1Cc1cccc(Cl)c1F)c(=O)c(C(=O)O)cn2[C@H](CO)C(C)C | 5.9 µM (active) | 7.42 µM (active) | – | – | – | 25.1 µM (active) | – | 26.4 µM (active) | – | – | 16.6 µM (active) | 16.6 µM (active) | –
CC(C)(O)CNc1nc(Nc2ccnc(C(F)(F)F)c2)nc(-c2cccc(C(F)(F)F)n2)n1 | 14.8 µM (active) | 14.8 µM (active) | – | – | – | – | – | 2.95 µM (active) | – | 3.31 µM (active) | 2.95 µM (active) | 2.95 µM (active) | –
CN(C)CC[C@H](CSc1ccccc1)Nc1ccc(S(=O)(=O)NC(=O)c2ccc(N3CCN(Cc4ccccc4-c4ccc(Cl)cc4)CC3)cc2)cc1[N+](=O)[O-] | 0.148 µM (active) | 0.0332 µM (active) | – | 0.059 µM (active) | – | 22.4 µM (active) | – | 1.48 µM (active) | 0.0935 µM (active) | 0.0469 µM (active) | 2.35 µM (active) | 2.64 µM (active) | –
CCn1c(=O)c2c(nc(C=Cc3ccc(OC)c(OC)c3)n2C)n(CC)c1=O | inactive | inactive | – | inactive | – | inactive | – | inactive | inactive | inactive | inactive | inactive | 1.29
CCC[C@H](Nc1nc(-c2ccc(NC(=O)NCC)c(OC)c2)ncc1C)c1cccnc1 | 0.0742 µM (active) | 0.118 µM (active) | – | 0.0418 µM (active) | 0.224 µM (active) | – | – | 0.0418 µM (active) | – | – | 0.0418 µM (active) | 0.0418 µM (active) | –
Oc1ccc([C@@H]2Oc3ccc(O)cc3[C@@H]3CCC[C@@H]32)cc1 | 5.8 µM (active) | 4.61 µM (active) | – | – | – | 7.08 µM (active) | – | 13.2 µM (active) | – | 10.5 µM (active) | – | 11.8 µM (active) | –
OC(c1cc(C(F)(F)F)nc2c(C(F)(F)F)cccc12)C1CCCCN1 (stereo unspecified) | 18.6 µM (active) | 9.34 µM (active) | – | – | 22.4 µM (active) | 25.1 µM (active) | 23.5 µM (active) | – | – | – | – | – | –
Cn1cnc2c(F)c(Nc3ccc(Br)cc3F)c(C(=O)NOCCO)cc21 | 0.206 µM (active) | 0.146 µM (active) | – | – | 17.8 µM (active) | inactive | – | inactive | – | – | inactive | inactive | –
CN1CCN(CCOc2cc(OC3CCOCC3)c3c(Nc4c(Cl)ccc5c4OCO5)ncnc3c2)CC1 | 6.51 µM (active) and 5.9 µM (active) | 9.2 µM (active) and 9.34 µM (active) | – | – | 3.98 µM (active) | 31.6 µM (active) | – | 8.33 µM (active) | 6.62 µM (active) | – | 18.7 µM (active) | 29.6 µM (active) | –
Nc1nc(Cl)nc2c1ncn2[C@@H]1O[C@H](CO)[C@@H](O)[C@H]1F | 0.082 µM (active) | 0.164 µM (active) | – | inactive | – | – | – | inactive | inactive | inactive | inactive | inactive | –
O=C(O)C1(Cc2cccc(Nc3nccs3)n2)CCC(Oc2cccc(Cl)c2F)CC1 (stereo unspecified) | 0.517 µM (active) | 461 nM (active) and 468 nM (active) | – | 2.96 µM (active) | – | – | – | 2.35 µM (active) | – | – | – | 2.64 µM (active) | –
Cc1cccc(Nc2nc(N[C@@H]3CCCC[C@H]3N)ncc2C(N)=O)c1 | 0.934 µM (active) | 2.63 µM (active) | – | – | 25.1 µM (active) | 28.2 µM (active) | – | 1.32 µM (active) | 4.18 µM (active) | 2.35 µM (active) | 1.87 µM (active) | 3.32 µM (active) | –
